FLuc modulator = firefly luciferase modulation, counter-screen for miR-21 project; Potency, µM (highest dose often 57.5 µM), for the others: at the highest dose activity change, negative = inhibition, usual class: inhibitors; AID 588342; actives 6.9% (n = 360,000); purified FLuc, Km substrates, luminescence inhibition; P08659;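 note: plate controls were vehicle for no effect and reference inhibitor for full effect; nearly all actives have a fitted effect of over 55% in size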
Target sequence (P08659 whole entry, looked up): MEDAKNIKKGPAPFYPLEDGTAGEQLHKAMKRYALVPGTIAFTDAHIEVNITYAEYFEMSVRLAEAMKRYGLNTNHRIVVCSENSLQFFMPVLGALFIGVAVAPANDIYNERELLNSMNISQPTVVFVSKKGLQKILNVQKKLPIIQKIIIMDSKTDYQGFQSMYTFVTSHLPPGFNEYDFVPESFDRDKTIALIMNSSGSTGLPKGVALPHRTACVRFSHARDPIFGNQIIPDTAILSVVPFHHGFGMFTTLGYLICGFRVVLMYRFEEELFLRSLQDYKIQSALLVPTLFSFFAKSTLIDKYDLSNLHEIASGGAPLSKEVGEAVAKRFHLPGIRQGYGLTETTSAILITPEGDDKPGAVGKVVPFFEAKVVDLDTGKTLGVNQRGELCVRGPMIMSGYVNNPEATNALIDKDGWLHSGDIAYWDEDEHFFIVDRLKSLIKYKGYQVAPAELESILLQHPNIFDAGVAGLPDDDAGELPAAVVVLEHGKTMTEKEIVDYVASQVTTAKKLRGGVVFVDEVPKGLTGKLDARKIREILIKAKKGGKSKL
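Purified P. pyralis luciferase (10nM final) with 10uM D-luciferin and 10uM ATP (Km levels) in 50mM Tris acetate pH 7.5, 10mM Mg acetate, 0.01% Tween-20, 0.05% BSA; qHTS 6-point titration, ~60 µM downward; luminescence read.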
ELG1 genotox = genotoxicity induction in ELG1-luciferase HEK293T cells | AID 504466 | actives 1.3% (n = 330,000) | HEK293T ELG1-luciferase reporter, luminescence, 16 h | Potency, µM (series often up to 46 µM), without a hit: top-dose activity change, positive = activation, most hits filed as activators; note: % of control where 0% means no effect; nearly all actives have a fitted effect of over 60% in size
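16 hr compound incubation (37 °C, 5% CO2) of HEK293T cells carrying luciferase-tagged ELG1; luciferase then measured by ONE-Glo luminescence after 30 min at RT.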
SMN2 splice up = SMN2 splice variant enhancement. HEK293 SMN2-luciferase splicing reporter, luminescence, 30-36 h. Potency, µM (top dose mostly 46.1 µM), for the others: top-dose activity change, positive = activation, actives largely listed as activators. actives 2.8% (n = 210,000). AID 1458; note: % of control where 0% means no effect; nearly all actives have a fitted effect of over 55% in size
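HEK293 cells carry an SMN2 minigene-luciferase reporter in which exon 7 inclusion puts luciferase in frame. Cells were seeded at 2000 cells/well, attached for 10-12 hours, then exposed to compounds for 30-36 hours at 37C before ONE-Glo luminescence.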
NPC1 promoter act = activators of NPC1 promoter; AID 485313; Huh7 NPC1 promoter luciferase reporter, 24 h; actives 2.4% (n = 320,000); Potency, µM (titrated, usually from 9.22 µM), for the others: at the highest dose activation, actives largely listed as activators; note: % of control where 0% means no effect; nearly all actives have a fitted effect of over 60% in size
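In 1536-well qHTS, Huh7 cells harboring an NPC1 promoter–luciferase construct received compound for 24 h; activation was quantified by luminescence following luciferase reagent addition.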
Rab9 promoter act = activators of Rab9 promoter. Potency, µM (top dose mostly 9.22 µM), without a hit: at the top dose activation, negative = inhibition, hits mostly activators. Huh7 Rab9 promoter-luciferase reporter, luminescence, 24 h. actives 2.8% (n = 320,000); note: % of control where 0% means no effect; nearly all actives have a fitted effect of over 60% in size
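Cell-based reporter: Huh7 stable for Rab9 promoter-driven luciferase, plated in reduced-serum medium with 10% FBS at 1500 cells/well, compound-treated 24 h at 37 °C, luminescence read after 10 min reagent.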
The depositor's hits bear a star; ? = inconclusive; nt = no result shown; [ ] = remark or other dose. Compounds with a hit are over-represented: about 7.5% of the library has one in this group of screens. Calls come from the whole dose curve; as a rule, active = well fitted curve in the direction sought with a large enough effect; inconclusive = small, poorly fitted or top-dose-only effect, or another doubt; inactive = no such curve, though single readings can be large; an effect the other way counts as inactive or inconclusive. Potency is the fitted concentration of half-maximal effect.

SMILES	FLuc modulator	ELG1 genotox	SMN2 splice up	NPC1 promoter act	Rab9 promoter act
COc1ccc(NC2=CC(=O)N(C)C2=O)cc1	?	?	11µM*	?	?
Fc1ccccc1-c1nnc2ccc3ccccc3n12	-15%	-2%	nt	5%	-1%
Cn1nccc1C(=O)Nc1sc2c(c1C#N)CCCC2	?	11%	nt	12%	6%
O=C(NCCc1csc(-c2cccnc2)n1)c1ccc(Cl)cc1	9.5µM*	-3%	nt	-2%	-1%
O=c1c2ccccc2nnn1CSc1nc2ccccc2c(=O)n1Cc1ccco1	-2%	3%	-38%	-7%	-22%
CCOc1ccc(OCC)c(NC(=O)C2CCN(S(=O)(=O)c3c(C)noc3/C=C/c3ccccc3F)CC2)c1	-1%	nt	nt	nt	nt
O=[N+]([O-])c1cc(S(=O)(=O)N2CCOCC2)ccc1N1CCNCC1	0%	0%	nt	-1%	0%
O=C(O)c1cc(NC(=O)c2ccc3c(c2)C(=O)N(Cc2cccnc2)C3=O)cc(C(=O)O)c1	1%	2%	nt	3%	2%
CCCCn1c(N)c(N(CCC(C)C)C(=O)C2CCCO2)c(=O)[nH]c1=O (centres undefined)	12%	-1%	nt	-2%	-2%
Nc1ccccc1Nc1cc(-c2ccccc2)[nH]n1	11µM*	8%	?	-28%	-16%
Cc1cccc(NC(=O)C(=O)N/N=C/c2ccncc2)c1	-10%	2%	10%	-2%	-2%
COc1cccc(/C=C2\C(=O)C(=O)c3ccccc32)c1	21µM*	4%	16%	-2%	-3%
CC(=O)c1cccc(NC(=O)CCCN(C)S(=O)(=O)c2ccc(F)cc2)c1	5%	-13%	nt	-1%	2%
CN(C)c1ccc(-c2nc3cc(N)ccc3o2)cc1	0.19µM*	0.52µM*	nt	0.32µM*	0.32µM*
Cc1sc2ncnc(SCC(=O)N3CCOCC3)c2c1C	1%	5%	nt	-8%	0%
COc1ccc(C(=O)N2CCN(c3ncnc4c(-c5ccccc5)nsc34)CC2)cc1	-1%	-3%	-87%	-4%	-6%
O=C(CSc1ccccc1)NC1=NCCS1	13µM*	1%	nt	1%	-3%
COc1cccc(C2=CC(=O)C[C@H](c3ccc(Cl)cc3)C2)c1	-11%	1%	nt	-5%	-3%
Cc1cc(-c2nc3cccnc3s2)ccc1NS(=O)(=O)c1ccc2c(c1)OCCO2	?	1%	7%	4%	0%
CCOC(=O)c1ccc(N/C=C/C(=O)c2ccccc2)cc1	6µM*	-6%	nt	11%	?
O=c1[nH]c(N/N=C/c2ccc(O)cc2)nc2ccccc12	11µM*	21µM*	22µM*	?	2.2µM*
O=S(=O)(/N=C(/NC(=S)Nc1ccccc1)c1ccccc1)c1ccc(Cl)cc1	24µM*	?	nt	22%	27%
Cc1ccccc1-c1noc(-c2ccccc2C(=O)O)n1	19µM*	14%	nt	19%	17%
Nc1nc(Nc2ccccc2F)nc(N2CCCC2)c1[N+](=O)[O-]	17µM*	?	nt	0%	?
COc1ccc(C(=O)NCCOc2ccccc2Cl)c(OC)c1OC	15µM*	15µM*	nt	4.5µM*	3.2µM*
SMILES	FLuc modulator	ELG1 genotox	SMN2 splice up	NPC1 promoter act	Rab9 promoter act
CCOC(=O)N1CCN(C(=O)CSC2=NS(=O)(=O)c3cc(F)ccc3N2)CC1	-1%	3%	nt	-1%	0%
COCn1c(COc2ccc3ccccc3c2)nc2ccccc21	2.4µM*	?	11µM*	2.8µM*	2.5µM*
O=C(CSc1nnc(Cc2cc(=O)[nH]c(=O)[nH]2)n1-c1ccccc1)N1CCCc2ccccc21	-5%	4%	-14%	0%	4%
O=C(CCCc1ccccc1)Nc1ccc2c(c1)OCCO2	2.1µM*	2.1µM*	6.3µM*	0.5µM*	0.45µM*
S=C(NCCc1ccccc1)N/N=C/C1CCCCC1	?	6%	12%	20%	15%
Cc1ccc(-c2nc(C)c(C(=O)O)s2)cc1	4.8µM*	?	nt	-14%	?
O=[N+]([O-])c1ccccc1OCCCn1cnc2ccccc21	5.4µM*	?	11µM*	2.8µM*	2µM*

Assay outcomes: PubChem BioAssay, National Center for Advancing Translational Sciences (NCATS)
